Measured values taken from ChEMBL document CHEMBL1157539, “Thousands of chemical starting points for antimalarial lead identification” (Nature, 2010).

test system: Plasmodium falciparum; assay: GSK_TCMDC: Inhibition of Plasmodium falciparum 3D7 in whole red blood cells, using parasite LDH activity as an index of growth. Test compounds present at 2uM; assay type: functional

Row | SMILES | Inhibition [%]
1 | COc1ccc2c(NCCc3ccccc3)cc(-c3ccccc3)nc2c1.Cl | 98
2 | CC1CN(c2cccc3c2nc(-c2cncc(C#N)c2)n3CCNCc2ccccc2)CC(C)O1.O=C(O)C(F)(F)F (stereo not given) | 83
3 | Nc1c(Cl)cc(C(O)CNCCCCCCCCCc2ccccn2)cc1Cl (stereo not given) | 98
4 | NC(=O)c1ccccc1OCC(=O)Nc1cccc(-c2ccc(-c3nc4cc(C(F)(F)F)ccc4[nH]3)cc2)c1 | 92
5 | CCCCCCCN1CC[C@@H](CCCc2ccnc3ccc(OCCN4CCNCC4)cc23)[C@@H](CC)C1.Cl | 100
6 | CS(=O)(=O)NCCCNCc1cccc(-c2cccc(-c3nc4cc(C(F)(F)F)ccc4[nH]3)c2)c1.O=C(O)C(F)(F)F | 99
7 | CN1CCCC1CCNC(=O)[C@H](CC1CCCCC1)NC(=O)c1ccc(O)c(-c2ccc(Cl)c(Cl)c2)c1 (stereo not given in full) | 98
8 | COc1ccc(-n2ccnc2SCC(=O)Nc2cc(Cl)ccc2OC)c(OC)c1 | 96
9 | Cl.O=C(OCC1CCN(Cc2ccccc2)C1)c1ccc(Cl)cc1 (stereo not given) | 100
10 | CCOC(=O)c1c(C)noc1Nc1ccc(OC)cc1 | 99
11 | NCCNC(=O)c1ccc(-c2cnc3[nH]cc(-c4ccc(C(N)=O)cc4)c3c2)cc1 | 99
12 | O=c1c2ccccc2[nH]c2nc3ccccc3c(Nc3ccccc3)c12 | 98
13 | COc1ccc(C2=C(Nc3ccc4oc5ccccc5c4c3)c3ccccc3C2=O)cc1 | 93
14 | Nc1nccc2ccc(-c3ccncc3)cc12 | 96
15 | CCc1c(C)nc(-n2nc(C)cc2NC(=O)C(CC)c2ccccc2)[nH]c1=O (stereo not given) | 97
